The panel holds about 79,000 compounds, 15% with a hit somewhere; the sample as a whole holds those more often. Activity calls are given as the source filed them. Rule as the data show it: active = growth inhibition above about 70%; inactive = the rest.

The nature of the assay: NCI Yeast Anticancer Drug Screen. Data for the rad50 strain (AID 155).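 Also: 0% = growth of vehicle-only cultures of the same strain.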 The settings on record: S. cerevisiae rad50 strain growth inhibition; at 5.0 µM (retest, dose inferred, filed as 0.5); active compounds read high. The gist of the method: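 Cells are treated with compound, grown, and their growth is then scored against vehicle-only cultures of the same repair-deficient yeast strain.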
Regarding `COc1cc(OC)c(/C=C\c2ccnc3ccccc23)c(OC)c1`, the growth inhibition is 35% (inactive).
As to `COC(=O)C1(COCc2ccccc2)CCCC2OC21` (centres undefined), the growth inhibition was 16% (inactive).
The same measure for `O=[N+]([O-])/C(=C\c1cccs1)c1ccccc1`: 90% (active); for `Cc1cc(C(O)(c2cc(C)c(O)c(C(=O)O)c2)c2cc(C)c(O)c(C(=O)O)c2)cc(C(=O)O)c1O`: 2% (inactive).
For `CC(C)C(C)(C(=O)O)C(C)C` the value was 0% (inactive); for `CN(Cc1cc(Cl)cc(Cl)c1)CC(C(=O)c1ccccc1)c1ccccc1` (centres undefined), 21% (inactive); for `O=c1[nH]c(Cc2ccccc2)nc2c1sc1nc3ccccc3n12`, 36% (inactive).
The same measure for `CC(NNC(=S)N1CCCC1)c1cccnn1` (centres undefined): 98% (active).
On to `Cc1ccc2c(c1)C(O)(c1ccccc1)CCS2` (centres undefined), for which the growth inhibition is 87% (active).

(Values after PubChem BioAssay (NCI).)
